Hit rate of the full screen: of about 5,500 compounds, about 2,000 (36%) were called active. Not shown: some 18% with an inconclusive outcome. Rule as the data show it: active = normalized growth mostly below about 0.91 (no sharp cut-off); inconclusive = no clear call, values can overlap the other calls; inactive = mostly above about 0.92. The list shows a part of the results.
Test: chemical genetic growth profiling, strain panel (AID 1159580);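 also: tested at 20 µM; growth read once vehicle control cultures reached saturation at 30 °C; 1 = growth at the plate median or of vehicle wells; lower values mean less growth of the strain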
Details: S. cerevisiae deletion strains, growth OD

Measured: normalized growth

COc1cc([C@@H]2c3cc4c(cc3[C@@H](O)C3COC(=O)C32)OCO4)cc(OC)c1O (stereo not given in full)
inactive: locus YAL021C, strain ccr4, active compounds read low 0.971 | locus YAL026C, strain drs2, active compounds read low 0.982 | locus YAL030W, strain snc1, active compounds read low 0.986 | locus YBL061C, strain skt5, active compounds read low 0.988 | locus YBR009C, strain hhf1, active compounds read low 0.988 | locus YBR023C, strain chs3, active compounds read low 1 | locus YBR171W, strain sec66, active compounds read low 0.996 | locus YBR231C, strain swc5, active compounds read low 1 | locus YBR279W, strain paf1, active compounds read low 0.997 | locus YCL011C, strain gbp2, active compounds read low 0.988 | locus YCL016C, strain dcc1, active compounds read low 0.981 | locus YCL061C, strain MRC1, active compounds read low 0.978 | locus YCL069W, strain vba3, active compounds read low 0.985 | locus YCR088W, strain abp1, active compounds read low 0.988 | locus YDL005C, strain med2, active compounds read low 0.979 | locus YDL040C, strain nat1, active compounds read low 0.981 | locus YDR001C, strain nth1, active compounds read low 0.977 | locus YDR069C, strain doa4, active compounds read low 0.988 | locus YDR137W, strain rgp1, active compounds read low 1 | locus YDR159W, strain sac3, active compounds read low 0.994 | locus YDR195W, strain ref2 0.944 | locus YDR297W, strain sur2, active compounds read low 0.989 | locus YDR334W, strain swr1, active compounds read low 0.977 | locus YDR335W, strain msn5, active compounds read low 0.985 | locus YDR392W, strain spt3, active compounds read low 1.01 | locus YEL003W, strain gim4, active compounds read low 0.997 | locus YEL037C, strain rad23, active compounds read low 0.981 | locus YEL061C, strain CIN8 (second series), active compounds read low 0.991 | locus YER015W, strain faa2, active compounds read low 0.993 | locus YER016W, strain bim1, active compounds read low 0.987 | locus YER111C, strain swi4, active compounds read low 0.981 | locus YER155C, strain BEM2 (second series), active compounds read low 1.01 | locus YFR010W, strain ubp6, active compounds read low 0.973 | locus YGL167C, strain pmr1, active compounds read low 0.975 | locus YGL173C, strain kem1, active compounds read low 0.992 | locus YGL227W, strain vid30, active compounds read low 0.995 | locus YGL240W, strain doc1, active compounds read low 1.01 | locus YGL253W, strain hxk2, active compounds read low 0.934 | locus YHR013C, strain ard1, active compounds read low 0.964 | locus YHR027C, strain rpn1, active compounds read low 0.986 | locus YHR030C, strain SLT2, active compounds read low 1.03 | locus YHR079C, strain IRE1, active compounds read low 1.04 | locus YHR142W, strain chs7, active compounds read low 0.971 | locus YJL092W, strain hpr5, active compounds read low 0.977 | locus YJL095W, strain BCK1 (second series), active compounds read low 0.981 | locus YJL095W, strain BCK1, active compounds read low 1.02 | locus YJL115W, strain asf1, active compounds read low 0.966 | locus YJL129C, strain trk1, active compounds read low 0.977 | locus YJL154C, strain vps35, active compounds read low 0.985 | locus YJL164C, strain tpk1, active compounds read low 0.967 | locus YJL166W, strain qcr8, active compounds read low 0.997 | locus YJL187C, strain SWE1, active compounds read low 1 | locus YJR066W, strain TOR1, active compounds read low 0.993 | locus YKL160W, strain elf1, active compounds read low 0.973 | locus YKR026C, strain gcn3, active compounds read low 0.991 | locus YKR091W, strain srl3, active compounds read low 0.978 | locus YLL001W, strain dnm1, active compounds read low 0.953 | locus YLL026W, active compounds read low 0.987 | locus YLL041C, strain sdh2, active compounds read low 0.979 | locus YLR027C, strain aat2, active compounds read low 0.991 | locus YLR113W, strain HOG1, active compounds read low 1.03 | locus YLR221C, strain rsa3, active compounds read low 1.02 | locus YLR258W, strain gsy2, active compounds read low 0.985 | locus YLR262C, strain YPT6 (second series), active compounds read low 1.05 | locus YLR320W, strain mms22, active compounds read low 1.02 | locus YLR342W, strain FKS1, active compounds read low 0.986 | locus YLR357W, strain rsc2, active compounds read low 0.966 | locus YLR370C, strain arc18, active compounds read low 0.983 | locus YLR384C, strain iki3, active compounds read low 0.982 | locus YML120C, strain ndi1, active compounds read low 0.985 | locus YMR058W, strain fet3, active compounds read low 0.979 | locus YMR125W, strain sto1, active compounds read low 0.979 | locus YMR129W, active compounds read low 0.997 | locus YMR205C, strain PFK2, active compounds read low 0.965 | locus YMR231W, strain pep5, active compounds read low 0.977 | locus YNL071W, strain lat1, active compounds read low 0.991 | locus YNL183C, strain NPR1, active compounds read low 0.997 | locus YNL209W, strain ssb2, active compounds read low 0.993 | locus YNL248C, strain rpa49, active compounds read low 0.959 | locus YNL322C, strain KRE1 (second series), active compounds read low 0.991 | locus YNR049C, strain mso1, active compounds read low 0.986 | locus YOR001W, strain rrp6, active compounds read low 0.979 | locus YOR070C, strain gyp1, active compounds read low 0.983 | locus YOR080W, strain dia2, active compounds read low 1 | locus YOR083W, strain WHI5, active compounds read low 0.982 | locus YOR106W, strain vam3, active compounds read low 0.958 | locus YOR231W, strain MKK1, active compounds read low 1.03 | locus YOR265W, strain rbl2, active compounds read low 0.987 | locus YOR270C, strain vph1, active compounds read low 0.94 | locus YOR290C, strain snf2, active compounds read low 0.952 | locus YPL051W, strain arl3, active compounds read low 1.03 | locus YPL078C, strain atp4, active compounds read low 0.949 | locus YPL106C, strain sse1, active compounds read low 0.99 | locus YPL240C, strain hsp82, active compounds read low 0.994 | locus YPL256C, strain CLN2, active compounds read low 1.02

Source: PubChem BioAssay AID1159580 (chemical genetic matrix, 2015)
